# This is a sample that favours compounds with a hit; in the whole collection about 8.8% have one here.
# HTT cytoprotect = Huntington cell model cytoprotection by ATP luminescence. PC12 HTT-Q103 induced, cytoprotection, ATP luminescence, 40 h. Potency, µM (highest dose often 56.4 µM), for inactives: cytoprotection (ATP increase), hits mostly activators. 0.14% of 230,000 active. AID 1471; note: % of control where 0% means no effect; nearly all actives have a fitted effect of over 45% in size
#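 PC12 cells with ecdysone-inducible HTT exon 1 Q103-GFP, induced with 100 nM tebufenozide and co-treated with library compounds in a dose series (1536-well, 1500 cells/well). Cytoprotection read as ATP content by ATPlite luminescence.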
# HTT aggregate = inhibitors of mutant huntingtin aggregate formation in PC12 cells; PC12 HttQ103-GFP aggregates, Acumen cytometry, 40 h; Potency, µM (doses to about 46.1 µM), without a hit: at the highest dose activity change, negative = inhibition, most hits filed as inhibitors; 1.1% of 220,000 active; note: % is set by controls: 0 for no effect and ±100 for the full control effect; nearly all actives have a fitted effect of over 60% in size
#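 PC12 cells stably carrying ecdysone-inducible HTT exon 1 Q103–GFP were induced with tebufenozide (100 nM final) and treated with library compounds in titration. GFP aggregates in lysates were counted by laser scanning cytometry.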
# Lamin A splicing = changes lamin A minigene splicing in HeLa cells; 0.01% of 200,000 active; Potency, µM (series often up to 46.1 µM), for the others: top-dose ratio change, negative = inhibition, most hits filed as inhibitors; HeLa LMNA splicing GFP/RFP minigene ratio, 48 h; active = well fitted inhibition curve with a large enough effect in the signal ratio, with a control signal flat, not every such curve was filed as active; inconclusive = small, poorly fitted or top-dose-only effect, or effect the other way, or a change in a side signal; the % refers to the signal ratio; note: % is set by controls: 0 for no effect and ±100 for the full control effect
#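 S3 HeLa cells stably expressing lamin A-EGFP splicing minigene plus DsRed2, 600 cells/well, 48 h compound exposure at 37C. Laser-scanning cytometry; analysed as GFP (500-530 nm)/RFP (575-640 nm) total intensity ratio; 0.5% DMSO vehicle.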
# ALDH1A1 block = blocks purified human ALDH1A1 activity; Purified ALDH1A1, NADH fluorescence, propionaldehyde substrate; Potency, µM (titrated, usually from 75.3 µM), inactives show top-dose activity, negative = inhibition, usual class: inhibitors; 7.3% of 220,000 active; AID 1030; active = well fitted inhibition curve with a large enough effect, not every such curve was filed as active; inconclusive = small, poorly fitted or top-dose-only effect, or another doubt; inactive = no such curve, though single readings can be large or run the other way;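 note: plate controls were no enzyme wells and a reference inhibitor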
# Target sequence (P00352 whole entry, looked up): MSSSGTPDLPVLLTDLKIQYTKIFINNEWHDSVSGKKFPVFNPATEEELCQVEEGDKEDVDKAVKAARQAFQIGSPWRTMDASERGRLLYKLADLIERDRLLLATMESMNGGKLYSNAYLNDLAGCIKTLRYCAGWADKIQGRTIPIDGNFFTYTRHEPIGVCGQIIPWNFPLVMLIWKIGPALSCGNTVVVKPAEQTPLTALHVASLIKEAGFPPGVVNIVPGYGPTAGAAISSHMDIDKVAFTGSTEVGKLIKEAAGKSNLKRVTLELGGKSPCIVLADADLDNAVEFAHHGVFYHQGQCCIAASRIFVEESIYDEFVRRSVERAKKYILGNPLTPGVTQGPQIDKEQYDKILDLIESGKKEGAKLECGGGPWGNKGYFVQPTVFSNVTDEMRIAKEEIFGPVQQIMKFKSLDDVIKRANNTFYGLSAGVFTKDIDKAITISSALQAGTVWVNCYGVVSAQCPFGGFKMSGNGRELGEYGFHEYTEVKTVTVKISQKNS
# HPGD inh = HPGD (human) dehydrogenase inhibition; purified HPGD, NADH fluorescence kinetic, PGE2 substrate; 4.3% of 150,000 active; Potency, µM, for inactives: top-dose activity change, negative = inhibition, hits mostly inhibitors; active = well fitted inhibition curve with a large enough effect, not every such curve was filed as active; inconclusive = small, poorly fitted or top-dose-only effect, or another doubt; inactive = no such curve, though single readings can be large or run the other way; note: % is set by controls: 0 for no effect and ±100 for the full control effect
# Target sequence (P15428 whole entry, looked up): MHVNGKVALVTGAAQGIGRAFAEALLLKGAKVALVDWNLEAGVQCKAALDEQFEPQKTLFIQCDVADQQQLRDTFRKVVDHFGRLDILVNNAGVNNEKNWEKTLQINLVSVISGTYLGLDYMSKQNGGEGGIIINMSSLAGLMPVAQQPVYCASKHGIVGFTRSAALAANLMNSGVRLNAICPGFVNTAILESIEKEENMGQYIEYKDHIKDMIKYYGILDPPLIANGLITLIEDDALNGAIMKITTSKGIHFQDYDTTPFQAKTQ
#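 NADH formation kinetics: reaction with 30 uM PGE2 and 1 mM NAD+ (final), 20 nM enzyme, Tris-HCl pH 8 with Tween 20, after 15 min compound preincubation at room temperature. Fluorescence change, last versus first of five reads.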
# Active calls of the source: *; ? = inconclusive; · = not tested or not shown; ! = not confirmed by another sample; [ ] = remark or other dose. Unless noted, calls come from the whole dose curve; as a rule, active = well fitted curve in the direction sought with a large enough effect; inconclusive = small, poorly fitted or top-dose-only effect, or another doubt; inactive = no such curve, though single readings can be large; an effect the other way counts as inactive or inconclusive. Potency is the fitted concentration of half-maximal effect.
SMILES,HTT cytoprotect,HTT aggregate,Lamin A splicing,ALDH1A1 block,HPGD inh
Clc1ccc(-c2nnc(-c3ccccc3)o2)c(Cl)c1,-18%[1.9 µM],-11%,11%,32µM*,?
NC(N)=N/N=C/c1ccccc1,8%,-17%,-3%,-4%,-8%
CC1(C)CC(=O)C(/C=N/c2ncccc2C(=O)O)=C(O)C1,10%[10 µM],-2%,11%,13µM*,?
C=CCSC1=N/C(=C\c2sccc2C)C(=O)S1,18%,-7%,-8%,2%,-12%
CC(=O)OC[C@@H]1O[C@@H](O/N=C2/C[C@@H](O)[C@@H](O)[C@@H]3[C@@H]4C(=O)N(c5cccc(Oc6ccccc6)c5)C(=O)[C@H]4CC[C@H]23)[C@H](OC(C)=O)[C@H](OC(C)=O)[C@@H]1OC(C)=O,12%[10 µM],·,·,1%[13.5 µM],·
CC(C)CCNC(=S)Nc1ccc2nc3n(c(=O)c2c1)CCCCC3,1%[10 µM],-5%,?,?,4.5µM*
CCc1ccc(NC(=S)Nn2cnnc2)cc1,-10%,-1%,6%[9.22 µM],1.4µM*,·
COc1cccc(N=Cc2nc(-c3ccccc3)oc2OC(C)=O)c1,-23%[10 µM],-4%[9.22 µM],·,·,·
O=C(CSc1nnc(SCc2ccccc2)s1)NNC(=S)Nc1ccccc1,-7%[1.9 µM],2%,-10%,3.2µM*,10µM*
COc1cc(OC)c(C#N)c(S(=O)Cc2ccccc2)c1 (stereo unspecified),3%,-2%,16%,14µM*,-4%
CCOc1ccc(Nc2oc(-c3ccc(COc4ccccc4C)o3)nc2C#N)cc1,·,·,5%[46 µM],·,·
COc1ccccc1CNc1ccc([N+](=O)[O-])cc1C,-4%[10 µM],9%[9.22 µM],·,?,·
O=C(Nc1ccc(NC(=O)c2cccs2)cc1)c1ccco1,-23%,19%,18%,-3%,-14%
FC(F)(F)c1cccc(NC(=S)NC(c2ccccc2)c2ccccc2)c1,7%[10 µM],?,?,-2%,-4%
Clc1ccc(OCc2nc(-c3ccncc3)no2)c(Cl)c1,-26%,-13%,?,10%,13µM*
COc1ccc(OCC(=O)Sc2ccc(C)cc2)cc1,6%,6%,12%,?,14µM*
Cc1ccc(CNC(=O)Cn2c(=O)cc(-c3ccccc3)c3c(C)nn(C)c32)cc1,·,·,0%[46 µM],·,·
Cc1ccccc1C(=O)Nc1ccc(-c2nc3ccc(C(=O)c4ccccc4)cc3[nH]2)cc1,-68%,11µM*,?,?,?
O=C1C2C3C=CC(C4CC34)C2C(=O)N1/N=C/c1ccc(-c2ccc(Cl)cc2[N+](=O)[O-])o1 (stereo unspecified),-22%,?,-9%,?,?
Cc1[nH]n(-c2ccccc2)c(=O)c1/C=N/O,-32%,?,5%,5%,-8%
S=c1[nH]nc(-c2ccncc2)n1Cc1ccco1,-3%[0.074 µM],-9%,-3%,?,-11%
Cc1ccc(/C=C/C(=O)Nc2nn[nH]n2)o1,24%[10 µM],-11%,-1%,?,-27%
CCOC(=O)CSc1nc(C2CC2)cc(-c2ccc(Cl)cc2)c1C#N,33%[10 µM],-3%,4%,32µM*,?
COc1ccc(NC(=O)C2CCN(C(=O)c3ccccc3)CC2)c(OC)c1,8%,16%,15%,1.6µM*,-13%
Cc1c2ccccc2c(C)c2c1ccc1ccccc12,-207%,·,·,-3%,?
SMILES,HTT cytoprotect,HTT aggregate,Lamin A splicing,ALDH1A1 block,HPGD inh
O=C(N/N=C/c1cnc(N2CCOCC2)s1)c1ccccc1,-67%,15%[9.22 µM],·,-14%,·
O=C(Nc1nc(-c2ccccc2)ns1)c1ccc(Cl)cc1,·,·,-11%[46 µM],·,·
O=C(c1cc2nc(C3CC3)cc(C(F)F)n2n1)N1CCOCC1,-11%[0.074 µM],8%,5%,?,32µM*
O=c1cc(CSc2nnnn2-c2ccccc2)nc(Nc2ccc(F)cc2)[nH]1,1%,?,?,7.9µM*,-6%
COc1ccc(NC(=O)CSc2nc3nc(C)c(Cc4ccccc4)c(C)n3n2)cc1OC,·,·,-8%[46 µM],·,·
CCn1c(C(=O)NCCCN2CCc3ccccc3C2)cc2sccc21,5%[10 µM],20%,-5%,-3%,-11%
CC(C)(C)C(=O)NC(=S)Nc1ccc(F)cc1,17%[10 µM],-6%,?,22µM*,-13%
CC(C)NC(=O)N1CC2(CCN(C(=O)c3ccncc3)CC2)C1,12%,·,·,10%,-10%
Cc1no[n+]([O-])c1COc1ccc(/C=C(\C#N)C(N)=O)cc1,5%[10 µM],19%,20%,10µM*,-18%
O=C(c1ccco1)N1CCC2(CCCN(c3ncccn3)C2)CC1,-2%,·,·,?,-14%
Cc1ccc(S(=O)(=O)CCC(=O)N2CCN(c3ccc(Cl)cc3)CC2)cc1,25%[10 µM],?,?,?,-2%
COc1ccc(-c2cn3c(n2)sc2cc(C(=O)N4CCCCC4)ccc23)cc1,·,·,3%[46 µM],·,·
COc1ccc(C(=O)/C=C\N2CCOCC2)cc1,-5%,11%,5%,8.9µM*,-26%
Fc1ccc(-c2ccnc(=S)[nH]2)cc1,19%[10 µM],12%,-12%,?,18µM*
O=[n+]1c2c(n([O-])c3cc(F)ccc31)CCCC2,-10%,1%,7%,-2%,-22%
Cc1ccc2nc(-c3ccc(SCC(=O)Nc4nnc(C)s4)nc3)[nH]c2c1,-17%[10 µM],16µM*,?,-17%,?
CCc1noc(C)c1C(=O)N1CCCC(C(=O)c2ccc(OC)c(F)c2)C1 (stereo unspecified),3%[10 µM],-4%[9.22 µM],?,7.1µM*,·
COc1ccc(-n2nnnc2SCC(=O)Nc2cccc(NC(C)=O)c2)cc1OC,-1%,-10%,6%,2%,?
CC1CCC(N2CC(=O)N(C3CCCC3)C(c3ccc(Cl)cc3)C2=O)CC1 (stereo unspecified),·,·,10%[46 µM],·,·
COc1ccc(NC(=O)c2cc(-c3cc(C)ccc3O)n[nH]2)cc1Cl,-19%[0.074 µM],14%,1%,6%,3.2µM*
O=C(/C=C/c1ccccc1)c1ccc(O)cc1O,-11%,·,·,?,16µM*
CC(C(=O)NC(=O)NCc1ccccc1)N1C(=O)c2ccccc2C1=O (stereo unspecified),-6%[1.9 µM],-11%,5%,11%,-1%
COc1ccc(OC)c(S(=O)(=O)Nc2ccc(O)c(Sc3ncn[nH]3)c2)c1,9%[0.074 µM],8%,?,7%,22µM*
O=C(c1ccc(-n2cnnn2)cc1)N1CCCCC1,27%[10 µM],7%,3%,?,16µM*
CC1CCc2onc(C(=O)N3CCN(c4ccccc4)CC3)c2C1 (stereo unspecified),·,·,-9%[46 µM],·,·

# Compound activity as filed in PubChem.
